# Source: PubChem BioAssay (The Scripps Research Institute Molecular Screening Center)
# An excerpt weighted towards active compounds, which were near 3.4% of everything screened.
# FBW7 act: activators of human E3 ligase FBW7; AlphaScreen FBW7–phospho-cyclin E peptide binding, activator screen; AID 1259310; Q969H0; 650,000 tested, 0.13% active; normalized activity (activation), % at 26.1 µM; in the data active = normalized activity above about 1.9%;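 also: purified mutant Fbw7 with reduced substrate affinity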
# GPR151 ag: activates the human receptor GPR151 | Q8TDV0 | PathHunter beta-arrestin GPR151 cells, luminescence | activation, % at 11.2 µM | 650,000 tested, 1% active; in the data active = activation above about 4.9%;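 also: 0% = median of compound wells and 100% = cells with positive control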
# MITF inh: blocks human microphthalmia-associated transcription factor; O75030; AlphaScreen MITF homodimerization, bead proximity signal; inhibition, % at 2.6 µM; 650,000 tested, 0.91% active; AID 1259374; in the data active = inhibition above about 50%;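 also: 0% = vehicle wells with protein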
# Target sequence (O75030 whole entry, looked up): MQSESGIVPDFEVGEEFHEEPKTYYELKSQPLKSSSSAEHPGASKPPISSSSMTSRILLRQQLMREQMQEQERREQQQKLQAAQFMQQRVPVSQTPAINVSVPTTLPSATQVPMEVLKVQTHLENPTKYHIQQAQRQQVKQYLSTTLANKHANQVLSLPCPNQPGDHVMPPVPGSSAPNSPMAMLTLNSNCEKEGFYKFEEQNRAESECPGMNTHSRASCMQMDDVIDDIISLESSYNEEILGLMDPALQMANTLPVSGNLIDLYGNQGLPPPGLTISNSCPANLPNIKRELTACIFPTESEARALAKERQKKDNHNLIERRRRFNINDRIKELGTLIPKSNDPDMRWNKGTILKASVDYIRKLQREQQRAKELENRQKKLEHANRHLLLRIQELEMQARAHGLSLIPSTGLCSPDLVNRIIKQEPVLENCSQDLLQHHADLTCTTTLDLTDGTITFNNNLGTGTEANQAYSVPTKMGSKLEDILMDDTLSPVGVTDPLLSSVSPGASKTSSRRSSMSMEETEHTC
# TEAD-YAP block: TEAD-YAP interaction inhibition. 640,000 tested, 1.4% active. inhibition, % at 9.12 µM. HEK-TIYL cells, TEAD-Gal4/YAP UAS-luciferase luminescence; in the data active = inhibition above about 32%;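 also: 0% = median of test compound wells and 100% = reference inhibitor wells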
# MITF inh conf: confirmation of human MITF inhibitors; shares compounds with MITF inh; AlphaScreen MITF homodimerization, biotin/His-MITF beads; inhibition, % at 2.6 µM; 4,700 tested, 16% active;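 active = inhibition above a cutoff derived from the DMSO control wells, cut at about 28% in these data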;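 also: 0% = MITF dimer wells with DMSO only; inhibitors lower the bead chemiluminescence by keeping MITF from dimerizing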
# AlphaScreen DR: optically interferes with AlphaScreen signal in dose response; shares compounds with MITF inh; AlphaScreen optical interference counterscreen, cell-free; IC50, µM; 480 tested, 6% active; AID 1259373; call rule not given here
# AS interf ctr: optically interferes with AlphaScreen signal. shares compounds with MITF inh. LysRS AlphaScreen counterscreen, signal interference, triplicate. inhibition, % at 2.6 µM. 4,700 tested, 7.6% active. AID 1259376;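 active = inhibition above a cutoff derived from the DMSO control wells, cut at about 30% in these data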
# * marks the source's active call; other numbers are inactive results; / = not tested or not shown.
SMILES,FBW7 act,GPR151 ag,MITF inh,TEAD-YAP block,MITF inh conf,AS interf ctr,others
COc1ccc(-c2nnc3n2N=C(c2cc4ccccc4oc2=O)CS3)cc1,-0.1,0.0,-13.2,-6.1,/,/,
N#Cc1ccc(-c2ccc(F)cc2)nc1SCC(=O)NC1CC1,0.2,0.7,51.8*,4.6,-3.1,2.6,
O=S(=O)(c1ccc2c(c1)OCCO2)N1CCN(c2cc(N3CCCC3)ncn2)CC1,-0.2,3.1,80.2*,-13.3,8.3,19.5,
CCOC(=O)C1=C(CC)NC2=C(C(=O)CCC2)C1c1ccccc1I (stereo not drawn),-0.1,-1.2,1.5,5.7,/,/,
Clc1ccccc1CN1CCN(c2ncccn2)CC1,0.1,-0.2,20.8,-4.1,/,/,
Cc1nnc(SCC(=O)N/N=C/c2ccccc2)n1-c1ccccc1,0.1,-1.4,17.2,9.6,/,/,
O=S(=O)(c1ccc(F)cc1)N1CCN(Cc2ccncc2)CC1,-0.5,-0.5,73.0*,0.5,13.3,19.0,
CC1(C)C2CCC1(C)C(NCC(O)COCc1ccccc1F)C2 (stereo not drawn),-0.3,0.9,65.1*,-1.3,-10.5,-4.3,
COc1ccccc1CN1CCN(Cc2ccccn2)CC1,-0.1,1.2,65.3*,-0.9,1.3,16.5,
CC(C)c1cccc(OCCCN2CCOCC2)c1,0.4,2.7,56.0*,-1.3,14.3,14.7,
COCCCNCCCCOc1ccc(OCc2ccccc2)cc1,-0.1,0.4,52.9*,-26.5,3.4,23.1,
CCc1c(C)sc(NC(=O)C2CC2)c1C(=O)OC,-0.1,-0.4,-0.5,5.5,/,/,
Cc1cc(NC(=O)CN2CCC(Cn3c(C)nc4ccccc43)CC2)no1,0.1,-1.5,78.7*,39.4*,11.1,13.8,
CCc1ccc(OCCN2CCNCC2)cc1,-0.3,-1.0,9.3,-3.5,/,/,
COc1cc(/C=N/NC(=O)CN2CC(c3ccccc3)CC2=O)cc2sc(=O)oc12 (stereo not drawn),-0.5,0.5,0.1,4.9,/,/,
CN(c1ccc(C(F)(F)F)cn1)C1CCCCC1,0.1,0.9,60.3*,-5.1,-0.3,10.0,
OCCN1CCN(C2CCN(Cc3ccccc3F)CC2)CC1,0.5,0.2,82.4*,0.2,2.8,6.1,
CCOc1ccc(CN2CCN(Cc3ccccc3OC)CC2)cc1,-0.1,0.6,43.8,9.0,/,/,
COCCNCC(=O)N1c2ccccc2Sc2ccccc21,1.1,1.7,7.8,9.8,/,/,
CS(=O)(=O)N1CCN(C(=S)NCc2ccc(F)cc2)CC1,0.1,-0.6,5.5,4.1,/,/,
COc1cc(C)c(NC(=O)Cn2cc(C(C)=O)c3ccccc32)cc1C,-0.1,-0.7,9.0,21.7,/,/,
O=C(O)C1C2CC2CN1C(=O)c1cccs1 (stereo not drawn),0.2,0.5,9.6,-1.6,/,/,
CCCNC(=O)C1CCC(CNS(=O)(=O)c2ccc(OC)cc2)CC1 (stereo not drawn),0.0,-0.5,-10.4,-3.5,/,/,
c1ccc(CNc2ccc3ncc(-c4cc5ccccc5s4)n3n2)nc1,-0.2,-0.6,-1.3,-3.1,/,/,
Clc1cc2nc(-c3ccco3)c(-c3ccco3)nc2cc1Cl,-0.3,-1.1,21.0,-2.8,/,/,
SMILES,FBW7 act,GPR151 ag,MITF inh,TEAD-YAP block,MITF inh conf,AS interf ctr,others
O=C(O)c1ccc(-n2cccc2)cc1Cl,-0.4,-0.2,79.2*,0.4,74.9*,12.1,AlphaScreen DR=>6.48
CN1CCN(C(=O)c2cc(-c3ccc(Br)cc3)on2)CC1,-0.2,-1.0,1.7,-42.9,/,/,
Cc1nc2sccn2c1-c1csc(Nc2ccc(O)cc2)n1,-0.1,-0.1,-16.4,18.3,/,/,
Nc1ccc(NCCO)c(N)c1,-1.1,-1.1,56.6*,-1.1,51.7*,-5.2,AlphaScreen DR=>5.9
NC(=O)c1ccc(-c2csc3ccccc23)s1,0.1,1.5,10.6,-4.8,/,/,
CC1CN(C2CCN(Cc3ccccc3[N+](=O)[O-])CC2)CC(C)O1 (stereo not drawn),-0.1,1.0,65.9*,6.4,-2.6,3.2,
CCCn1cc(-c2ccnc(Nc3ccc(-n4cnc(C)n4)cc3)c2)c(-c2ccc(F)cc2)n1,0.4,0.9,29.2,-7.2,/,/,
Cc1n[nH]c(C)c1NC(=O)CN1CCCCCC1,-0.3,0.6,61.6*,-0.2,11.2,14.7,
Cc1ccc2nsnc2c1NC(=O)c1ncn[nH]1,-0.4,0.9,52.5*,4.9,11.5,4.3,
COc1ccc(C2C(C#N)=C(NC(=O)c3ccccc3OC)Oc3c2ccc2ccccc32)cc1OC (stereo not drawn),-0.1,3.4,9.0,5.6,/,/,
O=[N+]([O-])c1ccccc1S(=O)(=O)N1CCN(Cc2ccc(Cl)cc2)CC1,-0.3,-1.2,73.2*,4.0,15.8,13.1,
COc1ccc(C(=O)Cn2c(=N)n(C)c3ccccc32)cc1,0.3,-0.1,-5.3,-79.0,/,/,
COc1ccccc1CN1CCN(S(=O)(=O)c2ccccc2)CC1,0.1,-0.9,63.2*,-3.5,1.0,9.4,
Cc1ccc(-c2cc3nccc(C4CCNCC4)n3n2)cc1,-0.1,-0.1,-2.1,4.5,/,/,
COc1ccccc1Nc1nc(-c2ccncc2)cs1,0.1,-1.4,-7.6,-39.8,/,/,
COc1ccc(CN2CCN(C(=O)c3cccs3)CC2)cc1Br,0.1,-0.7,66.7*,-8.9,3.2,9.0,
CCOc1ccc(CN2CCN(Cc3cc(OC)c(OC)cc3OC)CC2)cc1,-0.1,-0.5,73.6*,-0.1,1.7,8.1,
O=C1NC(=O)/C(=C\c2cc(Br)cc(Cl)c2O)S1,-0.1,0.6,7.0,7.1,/,/,
CCOc1cc(N2CCOCC2)c(OCC)cc1NC(=O)CN(CC)C1CCCCC1,0.0,0.3,-1.5,12.8,/,/,
CCOc1ccc(C(=O)Nc2ccc(C(N)=O)cc2)cc1,0.1,1.3,0.5,-24.8,/,/,
CCOc1ccccc1CNc1sc2c(c1C(=O)Nc1ccc(OC)cc1)CCC2,-0.1,1.8,-2.2,6.3,/,/,
COc1ccc(CN2CCC(C(=O)N3CCOCC3)CC2)c(OC)c1,-0.1,0.7,56.1*,-7.7,11.3,7.3,
CCOc1ccccc1OCCCN1CCN(CC)CC1,-0.2,0.3,67.2*,0.8,8.8,12.8,
COc1cc(/C=N/NC(=O)CSCc2ccccc2Cl)ccc1O,0.0,1.7,-4.7,8.3,/,/,
c1ccc(-c2ccccc2OCCCN2CCNCC2)cc1,-0.2,-0.7,64.3*,-1.5,-2.1,10.0,
Cc1cc2c(c(=O)[nH]1)C(=O)O/C2=C\c1ccco1,-1.2,-0.2,61.5*,0.2,62.3*,4.9,AlphaScreen DR=>9.3
COC(=O)c1cc(S(=O)(=O)NCc2ccccc2OC)c[nH]1,0.5,1.1,75.4*,14.6,3.5,9.0,
CC(C)OC(=O)c1c(-c2ccc(Br)cc2)csc1NC(=O)C1C2CCC(C2)C1C(=O)O (stereo not drawn),-0.1,-2.2,-4.2,-3.7,/,/,
OC(CNNc1c(F)c(F)cc(F)c1F)COc1ccccc1 (stereo not drawn),-0.3,-2.1,58.4*,-6.9,-1.2,1.8,
O=C(CCC(=O)N1CCN(c2ccccc2)CC1)N1CCN(c2ccccc2)CC1,0.2,-0.5,14.7,6.7,/,/,
